Shown are actives, neighbours in structure and some others; about 1.3% of the full set was active somewhere.
RPL19A-GFP yeast: modulators of TOR pathway RPL19A-GFP in S. cerevisiae; S. cerevisiae RPL19A-GFP strain, flow cytometry, 3 h; active compounds read low; percent response vs DMSO, % at 10 µM; 330,000 tested, 0.3% active;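 active means percent response vs DMSO below 50%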;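 further: median channel GFP fluorescence of the barcoded RPL19A-GFP strain; ratio of sample median GFP to plate DMSO average so 100% = DMSO; lower means less RPL19A-GFP as with rapamycin TOR inhibition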
Efflux pump inh: inhibitors of Candida antifungal efflux pumps expressed in yeast | S. cerevisiae Candida pump triplex, Nile Red efflux | inhibition, % at 10 µM | 330,000 tested, 0.44% active;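 active means plate passing quality check with inhibition over a set limit, or well fluorescence over plate mean plus 4 SD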;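 further: Nile Red retained in pooled yeast measured as flow cytometry median fluorescence; 0% = buffer negative control and 100% = Enniatin B positive control; higher means more Nile Red kept so more efflux inhibition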
LAP4-GFP MLPCN: modulators of TOR pathway LAP4-GFP in S. cerevisiae; 320,000 tested, 0.34% active; S. cerevisiae LAP4-GFP multiplex, flow cytometry GFP, 3 h; median GFP as percent of DMSO wells; GFP response vs DMSO, % at 10 µM;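 active means GFP response vs DMSO above a set limit, about the screen mean plus 3 SD, cut at about 150% in these data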
CIT2 TOR yeast: alters CIT2-GFP fluorescence in TOR pathway yeast screen | S. cerevisiae CIT2-GFP strain, flow cytometry, 3 h; 100 means same as DMSO wells | GFP response vs DMSO, % at 10 µM | 320,000 tested, 0.065% active;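 active means GFP response relative to DMSO above a set limit, near the screen mean plus 3 SD, cut at about 150% in these data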;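 further: ratio of well median GFP fluorescence to mean of DMSO wells on the plate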
AGP1 TOR yeast: modulators of TOR pathway AGP1-GFP in S. cerevisiae | 320,000 tested, 0.02% active | GFP response vs DMSO, % at 10 µM | AID 2066 | S. cerevisiae AGP1-GFP multiplex flow cytometry, 3 h; GFP as percent of DMSO wells;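 active means GFP response relative to DMSO above a set limit, near screen average plus 3 SD, cut at about 150% in these data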;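 further: median GFP channel fluorescence of the gated AGP1 strain per well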
MEP2 TOR yeast: yeast TOR pathway MEP2-GFP modulation | 330,000 tested, 0.51% active | S. cerevisiae MEP2-GFP strain, flow cytometry GFP, 3 h; 100% = DMSO control level | GFP response vs DMSO, % at 10 µM;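 active means GFP response versus DMSO above a set limit, roughly screen mean plus 3 SD, cut at about 180% in these data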;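 further: median GFP fluorescence of the barcode-gated MEP2-GFP cells per well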
LAP4 cherry2: second confirmation of modulators of TOR reporter LAP4-GFP in yeast | shares compounds with LAP4-GFP MLPCN | 590 tested, 20% active | AID 2621 | S. cerevisiae LAP4-GFP strain, flow cytometry GFP, 3 h | GFP response vs DMSO, % at 10 µM;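 active means GFP signal as percent of the solvent control above about 150%, meaning raised reporter expression, limit read from the data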;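 further: ratio of well median GFP fluorescence to plate DMSO mean so 100% = DMSO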
MEP2-GFP pick2: reconfirmed MEP2-GFP TOR pathway modulator in yeast; GFP response vs DMSO, % at 10 µM; S. cerevisiae MEP2-GFP strain, flow cytometry GFP, 3 h; shares compounds with LAP4-GFP MLPCN; 590 tested, 10% active;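 active means GFP signal above 150% of the solvent control wells, that is a rise of more than half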;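 further: median channel GFP fluorescence of all gated yeast cells per well; ratio of median GFP to plate DMSO average so 100% = DMSO level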
RPL19A GFP CP2: yeast RPL19A-GFP TOR reporter modulation, second cherry pick; shares compounds with LAP4-GFP MLPCN; S. cerevisiae RPL19A-GFP strain, flow cytometry GFP, 3 h; active compounds read low; 100% means same as DMSO wells; GFP response vs DMSO, % at 10 µM; 590 tested, 3% active;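 active means under 65% GFP response relative to DMSO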;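 further: median GFP channel fluorescence per well over the all cells gate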
CIT2 GFP CP2: yeast CIT2-GFP TOR reporter modulation, second cherry pick. shares compounds with LAP4-GFP MLPCN. S. cerevisiae CIT2-GFP strain, flow cytometry GFP, 3 h; DMSO control wells read 100%. GFP response vs DMSO, % at 10 µM. 590 tested, 8% active;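 active means GFP response vs DMSO above about 150%, limit read from the data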;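 further: median green fluorescence per well over all gated yeast cells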
AGP1 GFP CP2: yeast AGP1-GFP TOR reporter modulation, second cherry pick | shares compounds with LAP4-GFP MLPCN | percent response vs DMSO, % at 10 µM | 590 tested, under 10 active | S. cerevisiae AGP1-GFP strain, flow cytometry GFP, 3 h;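 active means over 150 percent of DMSO response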;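 further: median GFP channel fluorescence over all cells without mother daughter split; sample median GFP divided by mean DMSO control so 100% equals DMSO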
Yeast autofluor: compound is autofluorescent in yeast s288c cells | fluorescence change (kMESF span) at 33 µM | AID 2757 | shares compounds with LAP4-GFP MLPCN | S. cerevisiae s288c, 520 nm autofluorescence, flow cytometry, 3 h; active compounds read high; zero means same as solvent-only cells | 610 tested, under 10 active;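 active means fluorescence span over the dose series, or activity score, above about 33, limit read from the data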
s288c autofl DR: yeast s288c autofluorescence artifact in dose response. shares compounds with LAP4-GFP MLPCN. S. cerevisiae s288c parental, compound autofluorescence, flow cytometry, 3 h. fluorescence change (span) at 33 µM. 110 tested, under 10 active. AID 488829;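 active means fluorescence change span, or the activity score built from it, above 25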
TORC1 bypass gr: compounds blocking wildtype yeast growth but not TORC1 bypass cells; shares compounds with LAP4-GFP MLPCN; S. cerevisiae BY4741 spot growth rating, 48-72 h; active compounds read low; growth rating (0-3) at 30 µM; 120 tested, under 10 active;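 active means growth rating at most 1 for wild type yeast while the TORC1 bypass strain still grows fully, rated 3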
Active calls of the source: *; / = no result given.

SMILES	RPL19A-GFP yeast	Efflux pump inh	LAP4-GFP MLPCN	CIT2 TOR yeast	AGP1 TOR yeast	MEP2 TOR yeast	LAP4 cherry2	MEP2-GFP pick2	RPL19A GFP CP2	CIT2 GFP CP2	AGP1 GFP CP2	Yeast autofluor	others
Cc1cc(OC(=O)c2cc(Br)ccc2Cl)c([N+](=O)[O-])c(=O)[nH]1	101	0	101	100	102	93	/	/	/	/	/	/
ClC(Cl)(c1nnnn1-c1ccccc1)c1nnnn1-c1ccccc1	93	0	232*	86	64	83	265*	148	92	132	96	1.6
Cc1c(NC(=O)CSc2ccccn2)c(=O)n(-c2ccccc2)n1C	98	0	99	91	98	95	/	/	/	/	/	/
CN(Cc1cnc2nc(N)nc(N)c2n1)c1ccc(C(=O)N[C@@H](CCC(=O)O)C(=O)O)cc1	84	0	233*	58	97	90	273*	128	93	93	127	0.51
O=C(OCn1ncc(Br)c(Br)c1=O)c1c(F)cccc1F	87	0	227*	81	93	85	/	/	/	/	/	0.31	s288c autofl DR=0.15;TORC1 bypass gr=3
O=[N+]([O-])c1ccc(O)c2ncccc12	97	0	313*	82	106	105	275*	159*	100	120	129	1.3	s288c autofl DR=0.73;TORC1 bypass gr=3
CCN1CCN(C(CNS(=O)(=O)c2ccccc2)c2cccnc2)CC1 (stereo not given)	104	0	101	108	99	118	/	/	/	/	/	/
CCOc1ccc(CCNC(=O)COC(=O)c2ccc(C)c([N+](=O)[O-])c2)cc1OCC	104	0	117	103	107	108	/	/	/	/	/	/
O=C(Nc1ccccc1)C(Cl)C(=O)c1ccccc1 (stereo not given)	101	0	130	93	86	97	120	114	105	125	107	/
Cc1cccn2c(=O)c3cc(C#N)c(=N)n(CCCN4CCOCC4)c3nc12	63	0	78	78	74	115	99	103	99	97	98	/
CCOc1cc(C=C2C(=O)c3ccccc3C2=O)ccc1OCC(=O)Nc1ccc(C)cc1	104	0	109	105	109	109	96	100	102	101	100	-0.2
CCOc1ccc(S(=O)(=O)N2CCCCC2)cc1NC(=O)C1CSC2(C)CCC(=O)N12 (stereo not given)	87	0	90	90	90	94	/	/	/	/	/	/
C=C(C(=O)Nc1ccccc1)c1ccc(C)cc1	104	0	108	110	87	85	/	/	/	/	/	/
O=C(c1cccc(C(F)(F)F)c1)C1CCCN(C(=O)c2cc(C3CC3)[nH]n2)C1 (stereo not given)	100	0	95	100	103	94	/	/	/	/	/	/
COc1ccccc1C(=O)NNC(=S)NC(=O)c1ccco1	88	0	268*	89	102	123	335*	180*	110	138	117	3.8
CCOC(=O)CSC1=NC(=O)/C(=C\c2ccc(Cl)cc2)S1	94	0	184*	73	83	87	/	/	/	/	/	0.21	s288c autofl DR=0.16;TORC1 bypass gr=3
COc1ccc(OCC(=O)NNC(=S)NC(=O)C2CCCCC2)cc1	106	0	170*	116	104	127	240*	140	113	155*	106	2.4
Nc1nc(Nc2cccc(Cl)c2)nc(Nc2cccc(F)c2)c1[N+](=O)[O-]	/	/	/	/	/	/	/	/	/	/	/	/	s288c autofl DR=0.16;TORC1 bypass gr=3
C=CC[C@@H](CC(=O)OC(C)(C)C)C(=O)OC[C@@H]1CCCN1C(=O)[C@@H](CC=C)CC(=O)N[C@H](CO)Cc1ccccc1	83	0	198*	66	95	98	99	94	100	106	95	/
O=C(NOC(=O)c1ccccc1)c1ccccc1	93	0	164*	79	65	102	/	/	/	/	/	2.3
Cn1ncc(S(=O)(=O)Cc2ccccc2)c(Cl)c1=O	100	0	161*	93	101	94	/	/	/	/	/	0.2	s288c autofl DR=0.84;TORC1 bypass gr=3
CCOC(=O)C1C(c2ccc([N+](=O)[O-])cc2)C2C(=O)NN=C2CC1(C)O (stereo not given)	96	0	110	100	112	96	/	/	/	/	/	/

High-throughput results: PubChem BioAssay, NMMLSC
